Source: PubChem
D2 ag-1: agonists of human D2 dopamine receptor (beta-arrestin) | P14416 | DiscoveRx PathHunter D2 beta-arrestin, luminescence, 90 min; 100% = 57 uM dopamine signal | activation, % (test concentration not listed) | 360,000 compounds, 0.084% hits | AID 624465; in the data active means activation above about 40%; inconclusive means between about 15% and that limit
Target sequence (P14416 whole entry, looked up): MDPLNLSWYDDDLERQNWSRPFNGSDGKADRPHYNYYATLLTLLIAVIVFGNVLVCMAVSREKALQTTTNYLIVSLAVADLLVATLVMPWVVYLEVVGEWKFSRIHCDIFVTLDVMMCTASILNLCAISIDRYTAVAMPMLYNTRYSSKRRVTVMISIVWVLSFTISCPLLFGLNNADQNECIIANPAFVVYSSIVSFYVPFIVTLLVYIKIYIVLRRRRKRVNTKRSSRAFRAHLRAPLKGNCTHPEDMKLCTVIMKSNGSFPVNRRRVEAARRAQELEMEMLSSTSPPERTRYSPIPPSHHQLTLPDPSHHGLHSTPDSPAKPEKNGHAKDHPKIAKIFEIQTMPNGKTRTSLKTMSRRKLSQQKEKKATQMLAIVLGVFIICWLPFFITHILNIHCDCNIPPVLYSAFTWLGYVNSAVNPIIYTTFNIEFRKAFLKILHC
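Agonist mode: compounds alone added to overnight-plated D2 PathHunter cells for 90 min at 37 C, with 57 uM final dopamine (EC100) defining full response. Beta-arrestin recruitment detected by chemiluminescent reagent, read after 1 h at ambient temperature.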
D2 ag-2: agonists of human D2 dopamine receptor. HEK293 T-REx D2 cells, calcium flux agonist mode. activation, % at 2 µM. 340,000 compounds, 0.53% hits. AID 485358;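 active means activation over 3 SD above normal in the single-dose calcium agonist read, cut at about 30% in these data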; further: 0% is about no effect
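Agonism is scored from calcium flux in a force-coupled, inducible HEK293 cell line expressing D2, read kinetically for 180 s after compound addition against dopamine controls.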
D2 antag: antagonizes the human D2 dopamine receptor; inhibition, % at 10 µM; AID 485344; P14416; HEK293 TREx D2 cells, calcium flux, dopamine EC80; 340,000 compounds, 2% hits; in the data active means inhibition above about 30%; inactive means below that, where a call was filed; further: 0% is about no effect
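Antagonism is scored as inhibition of an EC80 dopamine-evoked calcium signal in a force-coupled, tetracycline-inducible HEK293 T-REx D2 line, with compound present 180 s before agonist.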
D2 PAM-1: D2 dopamine receptor (human) potentiation; P14416; HEK293 T-REx D2, calcium flux, EC20 dopamine potentiation; potentiation, % at 10 µM; 340,000 compounds, 0.34% hits; AID 485347;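 active means potentiation over 3 SD above the plate norm, cut at about 30% in these data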; further: 0% is about no effect
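Cells plated with tetracycline inducer and held overnight at 30 C; calcium dye loaded 30–90 min at room temperature; baseline taken, compound added and read 180 s; EC20 dopamine then added and read 180 s.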
D2 PAM-2: potentiates the human D2 dopamine receptor allosterically. potentiation, % (test concentration not listed). 360,000 compounds, 0.23% hits. DiscoveRx D2 beta-arrestin cells, luminescence, 90 min; 100% = 57 uM dopamine signal. P14416. AID 624464; in the data active means potentiation above about 50%; inconclusive means mostly about 30% to 49%
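PathHunter beta-arrestin assay in DiscoveRx D2 cells. Compounds were added with an EC20 of dopamine (50 nM final) for 90 min at 37 deg C. Luminescence was read 1 h after detection reagent, with 57 uM dopamine as the EC100 control.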
Numbers without * were called inactive; ? = inconclusive; . = no result shown; ! = not confirmed by another sample. A selection: hits, their analogues and other compounds. The true share with any hit is near 2.4%.

SMILES	D2 ag-1	D2 ag-2	D2 antag	D2 PAM-1	D2 PAM-2
Cc1nnc(N/N=C/c2cccc(C(F)(F)F)c2)n1N	0	19	-17	-8	-3
c1ccc(CNc2cnccn2)cc1	1	0	11	41*	-3
CN(Cc1ccccc1)C(=C(Cl)Cl)/C(=C1/NCCN1C)[N+](=O)[O-]	-1	0	7	2	-7
COc1cc(C(=O)NCc2ccc(OCCN(C)C)cc2)cc(OC)c1OC	-4	0	72*	-21	-38
O=C(c1ccc(N2CCC3(CC2)OCCO3)c([N+](=O)[O-])c1)N1CCOCC1	-3	0	31*	19	-5
O=C1C=C(Nc2ccc(F)cc2)c2ccccc2C1=O	9	0	8	4	50*
Cc1cccc(NC(=O)Cn2cnc3sc(C)c(S(=O)(=O)N4CCC(C)CC4)c3c2=O)n1	3	-1	32*	22	2
CC1=C(C)CC(C(=O)NCCc2ccccc2)C(C(=O)O)C1 (stereo unspecified)	4	3	-1	-7	14
O=C(NCC1CCCO1)/C(=C/c1ccccc1)NC(=O)c1ccccc1 (stereo unspecified)	-4	0	-14	1	-8
Nc1nc(NCCc2ccccc2)nc(NCCO)c1[N+](=O)[O-]	-1	0	1	34*	-6
O=C(c1ccc(F)cc1)N(NC(=O)C(O)(c1ccccc1)c1ccccc1)c1ccccc1	4	3	40*	-7	0
CCNc1ccc(-c2nc(-c3ccncc3)no2)cc1[N+](=O)[O-]	.	-2	.	8	.
Cc1c(C(=O)NCCc2ccc(S(N)(=O)=O)cc2)cccc1[N+](=O)[O-]	0	1	-5	22	-2
Cc1ccc(S(=O)(=O)N/N=C\c2ccc([N+](=O)[O-])o2)cc1	0	-1	6	-3	1
O=C(c1ccc(S(=O)(=O)c2ccccc2Cl)c([N+](=O)[O-])c1)N1CCN(Cc2ccccc2)CC1	?	9	-7	7	78*
CC(C)c1ccc(S(=O)(=O)c2nnn3c2nc(NCCc2ccccc2)c2sccc23)cc1	.	0	.	3	.
COc1ccc(C23CC4CC(CC(C4)C2)C3)cc1C(=O)NCCN(C)C	-6	-1	33*	-15	-62
CCOC(=O)c1cccc(NC(=O)Nc2c(C)n(C)n(-c3ccccc3)c2=O)c1	.	0	.	7	.
CC(O)(c1cccnc1)c1nc(-c2ccc(F)c(Cl)c2)cs1 (stereo unspecified)	6	.	.	.	-4
O=C(NCCN1CCN(C(=O)c2cccc(Br)c2)CC1)C(=O)Nc1ccc(Br)cc1	-2	0	3	2	-9
Cc1oc2ncn(C)c(=O)c2c1C(=O)NC(C)c1ccccc1 (stereo unspecified)	.	-1	.	2	.
CCN(CC)S(=O)(=O)c1ccc(C(=O)OCCN2C(=O)c3cccc4c(N5CCOCC5)ccc(c34)C2=O)cc1	-5	4	6	5	-3
O=C(c1ccc(F)cc1)n1nc(-c2cccnc2)nc1NCc1ccc(F)cc1	.	0	.	5	.
CCCCn1c2ccccc2c2nnc(SCC(=O)NC3=NN=C(c4ccccc4)CS3)nc21	.	0	70*	7	.
CCc1nc2c(OCC3CCCCC3)cccn2c1N(C=O)Cc1ccc(OC)cc1	1	.	.	.	-2
SMILES	D2 ag-1	D2 ag-2	D2 antag	D2 PAM-1	D2 PAM-2
O=C(Nc1ccc(F)cc1)NC1CCN(Cc2ccccc2)CC1	-5	0	53*	-22	-13
CCCC(=O)Nc1ccc2oc(-c3cccnc3)nc2c1	-2	-1	32*	13	?
Brc1ccc(C=Nc2ccc(Nc3ccccc3)cc2)s1	?	2	-13	12	87*
COc1ccc(S(=O)(=O)N(CC(=O)NCCSc2ccc(C)cc2)c2ccc(C)cc2)cc1	.	2	.	-6	.
CCc1ccccc1-n1c(-c2ccncc2)n[nH]c1=S	-2	0	70*	9	-16
CCN(CC)C(=O)C1CCCc2c1[nH]c1ccc(Cl)cc21 (stereo unspecified)	-3	-1	-6	-5	0
CC(CCc1ccccc1)N1CCN(Cc2ccccc2)CC1 (stereo unspecified)	-1	0	61*	-16	-41
CC(C)COc1ccccc1C(=O)NC(CO)C(=O)O (stereo unspecified)	-2	-1	43*	7	-6
COc1ccc(OC)c(NC(=O)CN2c3cccc4cccc(c34)S2(=O)=O)c1	1	.	.	.	-12
CCOC(=O)c1sc(NC(=O)c2nc3ncccn3n2)c(C(=O)OC)c1C	.	1	.	-11	.
COc1cccc(CNCc2cccn2-c2nnc(N3CCN(c4ccccc4)CC3)s2)c1	.	1	.	4	.
OCCN1CCN(CCCN2c3ccccc3Sc3ccc(Cl)cc32)CC1	1	1	86*	-29	-30
Oc1oc(-c2ccccc2)nc1C=NCc1ccncc1	-3	1	31*	5	-13
COc1cccc(NC(=S)N(CCCN2CCC(C)CC2)Cc2cccs2)c1	-3	2	59*	-35	-17
O=C(CN1C(=O)COc2ccccc21)NCCCN1CCc2ccccc2C1	-1	-1	58*	-30	-24
Brc1ccc(Oc2nnnn2-c2ccccc2)cc1	-30	-3	45*	-8	-7
CCN(CC)CCNC(=O)c1ccc(-c2nc(CN3CCc4ccccc43)c(C)o2)cc1	.	11	.	.	.
CON/C=C(\C=Nc1ccccc1)c1ncc(C(F)(F)F)cc1Cl	-1	1	-4	34*	-8
CSc1cccc(NC(=S)N(CCCN2CCCC(C)C2)Cc2cccs2)c1 (stereo unspecified)	-5	0	46*	-17	-39
Cc1cccc(OCc2nnc(SCC(=O)N3CCCC3)o2)c1	10	-1	11	6	-3
Cc1cc(N2CCN(Cc3ccccc3)CC2)n2nc(C)c(-c3ccccc3)c2n1	-3	-1	18	-12	-8
CCN(CC)c1ccc2cc(-c3nnc(-c4ccncc4)o3)c(=O)oc2c1	-1	88*	66*	.	-12
CCOC(=O)N1CCC(N2CCCC(C(=O)c3cccc(OC(C)C)c3)C2)CC1 (stereo unspecified)	-1	-2	18	12	-5
CC(C)CCN1CCN(Cc2cccc3nonc23)CC1CCO (stereo unspecified)	-2	1	54*	-23	-7
COc1cc(OC)c(NC(=O)N2CC=C(c3c[nH]c4ccccc34)CC2)cc1Cl	.	2	.	-15	.
Cc1nn2c(NCc3ccccn3)c3c(nc2c1-c1ccccc1)CCC3	-6	2	40*	-11	-12
CCCn1c(=O)c2sccc2n2c(CCCC(=O)N3CCN(c4cccc(Cl)c4)CC3)nnc12	.	1	.	-5	.
